The supplement of paper PMC7156485
Structures can show the parent of a compound that is named as a salt.

Legend:
Conditions in all cases: concentration: 10 µM; 24 h
HCC1569 [1] = assay: cell number relative to DMSO (% of DMSO); higher = more cells (less growth inhibition / toxicity)
How it was run: (§1)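 HCC1569 and TDF cells were seeded at 800 per well in 384-well plates in RPMI with 10% FBS and treated with compounds at 10 µM for 24 h at 37 °C, in triplicate. After fixation in 3.7% formaldehyde, cells were stained with a rabbit anti-H1.0 antibody, an AlexaFluor 647 secondary and DAPI, and six fields per well were imaged at ×10. H1.0 nuclear intensity or cell number is given as percent of the plate control, using the median of replicates, with HCC1569 values smoothed for positional effects.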

TDF [2] = assay: as above
How it was run: as §1

TDF [3] = assay: H1.0 immunofluorescence intensity relative to DMSO (% of DMSO); higher = stronger H1.0 induction, active = 120 or more
How it was run: as §1

HCC1569 [4] = assay: H1.0 immunofluorescence intensity relative to DMSO (% of DMSO); higher = stronger H1.0 induction, active = 140 or more
How it was run: as §1
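Wherever H1.0 immunofluorescence intensity relative to DMSO is given: TDF is a line of transformed human dermal fibroblasts of mesenchymal origin.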
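Wherever cell number relative to DMSO is given: TDF denotes transformed human dermal fibroblasts of mesenchymal origin.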

SMILES	cell number (HCC1569 [1])	cell number (TDF [2])	H1.0 immunofluorescence intensity (TDF [3])	H1.0 immunofluorescence intensity (HCC1569 [4])
COc1ccc(-n2nc(C(F)(F)F)cc2-c2ccc(Cl)cc2)cc1	104	106	87.5 (inactive)	90.3 (inactive)
CC[N+](CC)(CC)CC.[Cl-] [Tetraethylammonium chloride]	101	108	90.2 (inactive)	108 (inactive)
O=C1Nc2ccc3ncsc3c2C1=Cc1cnc[nH]1 [PKR Inhibitor]	61.1	17	112 (inactive)	136 (inactive)
Cl.OC1CCCCC1N1CCC(c2ccccc2)CC1 (centres undefined) [Vesamicol hydrochloride]	99	104	94.2 (inactive)	106 (inactive)
C[N+]1(C)C2CC(OC(=O)C(CO)c3ccccc3)CC1C1OC12.O=[N+]([O-])[O-] (single isomer, unassigned; (-)) [(-)-Scopolamine methyl nitrate]	99.7	98.7	93.1 (inactive)	106 (inactive)
Cl.O=C1CCC2(O)C3Cc4ccc(O)c5c4C2(CCN3CC2CC2)C1O5 (centres undefined) [Naltrexone hydrochloride]	103	115	90.8 (inactive)	96 (inactive)
N[C@@](CF)(Cc1cnc[nH]1)C(=O)O [MK-453 hydrochloride]	101	103	100 (inactive)	91.5 (inactive)
CCC1(c2ccc(N)cc2)CCC(=O)NC1=O (racemic)	98.8	109	85.7 (inactive)	89.1 (inactive)
Cl.NCC(O)c1cc(O)c(O)cc1F (centres undefined) [6-Fluoronorepinephrine hydrochloride]	99.2	111	89.4 (inactive)	83.2 (inactive)
OC1CN2CCCC(O)C2C1O (centres undefined) [Swainsonine]	100	98.6	99.5 (inactive)	95.8 (inactive)
CC12CCC3C(CCC4=C(O)C(=O)CCC43C)C1CCC2=O (centres undefined) [Formestane]	105	98.1	98.3 (inactive)	111 (inactive)
